Experimental data as given in PubChem BioAssay (Tox21).
Active and inactive are the calls of the source. Entries that show only a call come without a potency. The call rests on the fitted dose curve.

Target: Androgen receptor (Homo sapiens) (UniProt P10275)
Assay: qHTS assay to identify small molecule agonists of the androgen receptor (AR) signaling pathway in the presence of an antagonist (AID 1259381); further: nearly all actives have a fitted effect of over 15% in size
Settings: MDA-kb2 MMTV-luciferase, AR agonist + nilutamide, 16 h; series mostly up to 92.4 µM
From the text: National Center for Advancing Translational Sciences [NCATS] NIH Chemical Genomics Center [NCGC] U.S. Environmental Protection Agency [EPA] National Institutes of Environmental Health Sciences [NIEHS] National Toxicology Program [NTP] Assay overview: Androgen receptor (AR) is an important member of nuclear receptor family. Its signaling plays a critical role in AR-dependent prostate cancer and other androgen related diseases. Considerable attention has been given in the past decades to develop methods to study and screen for the environmental chemicals that have the potential to interfere with metabolic homeostasis, reproduction, developmental and behavioral functions. Therefore AR binding assay for screening against androgen agonists and antagonists can be used to identify potential endocrine disruptors. MDA-kb2 cells (from ATCC, deposited by Wilson et al.) are human breast carcinoma cells that were stably transfected with a luciferase reporter gene under control of the MMTV promoter that contains response elements for both androgen receptor (AR) and glucocorticoid receptor (GR). This particular screening for measuring luciferase reporter gene activity using MDA-kb2 cells against Tox21 10K library compounds is a confirmation study on agonist mode screening in the presence of AR-antagonist compound (Nilutamide) at 3.0uM final concentration.
Assay Protocol Summary: MDA-kb2 cells (cells cultured without CO2) were dispensed at 3,000 cells/well in 4uL of culture medium into white wall/solid-bottom 1536-well plates (Corning Life Sciences, Corning, NY) using a Multidrop Combi (Thermo Fisher Scientific Inc., Waltham, MA) dispenser. The assay plates were incubated at 37C and 0% CO2 for 5hr. One uL of 3.0uM (final concentration) Nilutamide or assay buffer was added using two separate tips of Flying Reagent Dispenser (FRD, Aurora Discovery, San Diego, CA). Then 23nL of compounds dissolved in DMSO at 15 concentrations and positive controls were transferred to the assay plates using a Pintool station (Wako, San Diego, CA). The assay plates were incubated at 37C and 0% CO2 for 16hr. For luciferase read, 4uL/well ONE-Glo reagent (Promega Corporation, Madison, WI) was added to each well of the assay plates using FRD. After 30min incubation at room temperature, the luminescence signal was measured using a ViewLux plate reader (PerkinElmer, Shelton, CT).
Potency means the concentration at half of the fitted maximal effect.

Chain of Androgen receptor (Homo sapiens) (P10275 whole entry, looked up): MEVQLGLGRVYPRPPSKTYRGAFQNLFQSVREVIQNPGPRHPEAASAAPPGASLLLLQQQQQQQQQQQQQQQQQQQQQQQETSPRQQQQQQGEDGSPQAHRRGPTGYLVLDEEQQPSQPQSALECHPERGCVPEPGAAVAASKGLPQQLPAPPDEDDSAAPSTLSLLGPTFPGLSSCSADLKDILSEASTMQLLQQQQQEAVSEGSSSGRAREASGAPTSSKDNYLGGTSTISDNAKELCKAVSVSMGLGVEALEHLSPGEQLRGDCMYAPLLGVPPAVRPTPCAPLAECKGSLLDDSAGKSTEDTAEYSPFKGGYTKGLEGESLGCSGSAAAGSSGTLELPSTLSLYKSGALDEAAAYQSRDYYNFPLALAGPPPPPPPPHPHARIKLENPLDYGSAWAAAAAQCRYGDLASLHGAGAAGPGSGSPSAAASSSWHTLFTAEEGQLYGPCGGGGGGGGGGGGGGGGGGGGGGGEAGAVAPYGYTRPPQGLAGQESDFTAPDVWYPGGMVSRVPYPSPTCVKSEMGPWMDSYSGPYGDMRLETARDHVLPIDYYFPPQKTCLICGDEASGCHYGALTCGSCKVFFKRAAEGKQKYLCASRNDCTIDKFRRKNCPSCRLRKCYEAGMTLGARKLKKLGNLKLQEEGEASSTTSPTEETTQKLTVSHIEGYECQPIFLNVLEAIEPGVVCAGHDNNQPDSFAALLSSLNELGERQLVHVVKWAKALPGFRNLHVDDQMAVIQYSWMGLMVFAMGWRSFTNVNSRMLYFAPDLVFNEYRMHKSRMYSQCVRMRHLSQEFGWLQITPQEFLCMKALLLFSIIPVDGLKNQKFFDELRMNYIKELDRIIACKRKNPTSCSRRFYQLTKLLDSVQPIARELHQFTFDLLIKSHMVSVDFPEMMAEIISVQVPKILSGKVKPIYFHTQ

SMILES | Potency | activation
CC(C)c1ccc2cc(C(C)C)ccc2c1 | inactive | 
Cc1cc(C(C)(C)C)c(O)c(C)c1CC1=NCCN1 | inactive | 
CCC(C)NC(N)=O (stereo not given) | inactive | 
CC/C=C\CC1=C(C)CCC1=O | inactive | 
O=C(CCN1CCN(CCO)CC1)N1c2ccccc2Sc2ccc(C(F)(F)F)cc21 | inactive | 
COCCOCCOCCOCCO | inactive | 
COCCc1ccc(OCC2CO2)cc1 (stereo not given) | inactive | 
Cc1ccc2ccc(Cl)cc2n1 | inactive | 
N[C@@H](CCC(=O)Nc1ccc([N+](=O)[O-])cc1)C(=O)O | inactive | 
CCN(C)C(=O)Oc1cccc([C@H](C)N(C)C)c1 | inactive | 
CC(C)(C)NC(N)=O | inactive | 
CCN(CC)CC(=O)Nc1c(C)cccc1C | inactive | 
NS(=O)(=O)c1cc2c(cc1Cl)CN(C1CCCCC1)C2=O | inactive | 
CC(C(=O)O)c1ccc2c(c1)CC(=O)c1ccccc1S2 (stereo not given) | inactive | 
CC(CO)c1ccccc1 (stereo not given) | inactive | 
CC(C)(C)OC(=O)c1ccc(O)cc1 | inactive | 
CCCCOC(=O)c1ccccc1 | inactive | 
Cc1cc(Cl)c(C)cc1Cl | inactive | 
COc1cc(NS(=O)(=O)c2ccc(N)cc2)nc(OC)n1 | inactive | 
O=C(OCC(O)CO)c1ccccc1Nc1ccnc2c(C(F)(F)F)cccc12 (stereo not given) | inactive | 

SMILES | Potency | activation
CC(C)C(=O)OCc1cccc(OC(=O)[C@@H]2N3C(=O)[C@@H](NC(=O)Cc4ccccc4)[C@H]3SC2(C)C)c1 | inactive | 
Oc1ccccc1-c1nnco1 | inactive | 
CC(C)NCC(O)COc1cccc2[nH]ccc12 (stereo not given) | inactive | 
N#Cc1ccc(C(=O)O)cc1 | inactive | 
O=C(O)Cc1ccc(Cl)cc1Cl | inactive | 
O=C(NCCc1c[nH]c2ccccc12)c1cccnc1 | inactive | 
OCCC(F)(F)C(F)(F)C(F)(F)C(F)(F)C(F)(F)C(F)(F)C(F)(F)C(F)(F)F | inactive | 
CCCOC(=O)C(C)O (stereo not given) | inactive | 
CC(=O)NCc1c(I)c(NC(C)=O)c(I)c(C(=O)O)c1I | inactive | 
Nc1ccc(S(=O)(=O)Nc2ccc(Cl)nn2)cc1 | inactive | 
O=C(Nc1ccc(Cl)c(Cl)c1)C1CC1 | inactive | 
Oc1cn2c(n1)Nc1ccc(Cl)c(Cl)c1C2 |  | 1.01% [at 19 µM] (inactive)
O=C(OCC(COC(=O)c1cccnc1)(COC(=O)c1cccnc1)COC(=O)c1cccnc1)c1cccnc1 | inactive | 
O=C(O)C(=O)Cc1ccccc1 | inactive | 
COc1cc2c(cc1OC)C(=O)CC2 | inactive | 
C=COCCOCCOCCOC=C | inactive | 
NC(CO)C(=O)NNCc1ccc(O)c(O)c1O (stereo not given) | 13.3 µM (active) | 
Cc1cccc(OCC(O)CNC(C)(C)C)c1C (stereo not given) | inactive | 
CNC(=O)[C@H]1O[C@@H](n2cnc3c(NCc4cc(Cl)ccc4OCc4cc(C)no4)ncnc32)[C@H](O)[C@@H]1N | inactive | 
Cc1[nH]cnc1-c1ccc(Cl)cc1 | inactive | 
